Measured values from PubChem BioAssay (NCI).
About 83,000 compounds went through this panel and 20% of them were active in at least one assay; those are over-represented in the sample as a whole.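 How to read the values: 0–100, growth inhibition (40 = 60% inhibited); 0, no net growth; -100 to 0, cell death (-40 = 40% of starting cells died; -100 = all dead).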 Values without a mark were called inactive. Active and inactive are the calls of the source. How the source made its calls: active means growth percent below 10; inactive means the rest.

Assays:
Assay in all cases: NCI-60 one-dose screen, 48 h (100 = growth as untreated, 0 = no growth, -100 = all killed)
Details in all cases: 10 µM unless noted
[1] = tested on: SK-MEL-2 melanoma
[2] = tested on: SN12C renal
[3] = tested on: UO-31 renal
[4] = tested on: TK-10 renal
[5] = tested on: ACHN renal
[6] = tested on: CAKI-1 renal
[7] = tested on: A498 renal
[8] = tested on: CCRF-CEM leukemia
[9] = tested on: MOLT-4 leukemia
[10] = tested on: EKVX NSCLC

Row | Structure (SMILES) | growth [1] [%] | growth [2] [%] | growth [3] [%] | growth [4] [%] | growth [5] [%] | growth [6] | growth [7] [%] | growth [8] | growth [9] | growth [10] [%]
1 | COc1cc(C2C(C(=O)c3cccs3)=C(O)C(=O)N2CCN2CCOCC2)cc(OC)c1OC (stereo not drawn) | 102 | 104 | 97.3 | 99.2 | 102 | 101% | 84.8 | 120% | 129% | 
2 | OCC1C2C=CC(C2)C1CO (stereo not drawn) | 114 |  | 93.1 | 112 | 105 |  | 92.5 | 126% | 97.9% | 102
3 | COc1ccc(/C=N\NC(=O)c2ccncc2)cc1O | 90.8 | 96.7 | 77.8 | 102 | 102 | 90.4% | 108 | 99.3% | 95.6% | 
4 | CN1Cc2c(cc(CN3CCCCC3)n2C)C(c2ccc(Br)cc2)C1 (stereo not drawn) | 114 | 84.8 |  |  | 98.1 | 83.7% | 98.1 | 88.2% | 92.5% | 77.2
5 | Nc1cccc(NC(=O)C(=O)Nc2cccc(N)c2)c1 | 97.6 | 88.6 | 84.4 |  | 85.8 | 78.1% | 89.6 | 97.9% | 98.1% | 94
6 | N#Cc1ccc(NC(=O)Nc2ccc(Cc3ccc(NC(=O)Nc4ccc(C#N)cc4)cc3)cc2)cc1 | 12.8 | 29.5 |  |  | 31.2 | 48.5% | 49.5 | 17.4% | 12.5% | 14.5
7 | CCN(CC)CC(C)(C)C(=O)/C=C/c1ccccc1 | 99.9 | 41.1 |  | 91.5 | 43.1 | 49.7% | 68.4 | 9.36% (active) | 19.1% | 26.7
8 | CCc1ccc(C(c2ccc(CC)cc2)C(Cl)(Cl)CCl)cc1 | 94.2 |  | 84.1 | 109 | 97.6 | 96.6% | 81.7 | 114% | 84.4% | 95.8
9 | CCCCN(CC)CCCCCCCCCCN1CCCc2cc(OC)ccc21 | 92.8 |  | 24.4 | 87.8 | 76.7 | 6.91% (active) | 75.9 | 7.28% (active) | -19.6% (active) | 34.5
